Data reported in PubChem BioAssay AID1159580 (chemical genetic matrix, 2015).
In all, about 5,500 compounds went through this assay and about 2,000 (36%) were called active. Not shown: some 18% with an inconclusive outcome. No stated cut-off is given here; in the data, active means normalized growth mostly below about 0.91 (no sharp cut-off); inconclusive means no clear call, values can overlap the other calls; inactive means mostly above about 0.92. This is one part of the list.

Experiment: chemical genetic growth profiling, strain panel (AID 1159580);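 further: tested at 20 µM; growth read once vehicle control cultures reached saturation at 30 °C; 1 = growth at the plate median or of vehicle wells; lower values mean less growth of the strain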
Conditions: S. cerevisiae deletion strains, growth OD

Measured: normalized growth

CC1=C(/C=C/C(C)=C/C=C/C(C)=C/C=C/C=C(C)/C=C/C=C(C)/C=C/C2=C(C)C(=O)CCC2(C)C)C(C)(C)CCC1=O
inactive: locus YAL021C, strain ccr4, active compounds read low 1.02 | locus YAL026C, strain drs2, active compounds read low 0.964 | locus YAL030W, strain snc1, active compounds read low 0.981 | locus YBL061C, strain skt5, active compounds read low 0.981 | locus YBR009C, strain hhf1, active compounds read low 0.941 | locus YBR023C, strain chs3, active compounds read low 0.987 | locus YBR171W, strain sec66, active compounds read low 0.975 | locus YBR231C, strain swc5, active compounds read low 0.982 | locus YBR279W, strain paf1, active compounds read low 0.989 | locus YCL011C, strain gbp2, active compounds read low 0.96 | locus YCL016C, strain dcc1, active compounds read low 1 | locus YCL061C, strain MRC1, active compounds read low 1.01 | locus YCL069W, strain vba3, active compounds read low 0.975 | locus YCR088W, strain abp1, active compounds read low 0.994 | locus YDL005C, strain med2, active compounds read low 0.981 | locus YDL040C, strain nat1, active compounds read low 0.978 | locus YDR001C, strain nth1, active compounds read low 0.986 | locus YDR069C, strain doa4, active compounds read low 0.996 | locus YDR137W, strain rgp1, active compounds read low 1.03 | locus YDR159W, strain sac3, active compounds read low 0.961 | locus YDR195W, strain ref2 0.944 | locus YDR297W, strain sur2, active compounds read low 0.995 | locus YDR334W, strain swr1, active compounds read low 0.982 | locus YDR335W, strain msn5, active compounds read low 0.992 | locus YDR392W, strain spt3, active compounds read low 0.92 | locus YEL003W, strain gim4, active compounds read low 0.979 | locus YEL037C, strain rad23, active compounds read low 0.971 | locus YEL061C, strain CIN8 (second series), active compounds read low 0.979 | locus YER015W, strain faa2, active compounds read low 0.984 | locus YER016W, strain bim1, active compounds read low 1.01 | locus YER111C, strain swi4, active compounds read low 0.963 | locus YER155C, strain BEM2 (second series), active compounds read low 0.973 | locus YFR010W, strain ubp6, active compounds read low 0.971 | locus YGL167C, strain pmr1, active compounds read low 0.978 | locus YGL173C, strain kem1, active compounds read low 0.99 | locus YGL227W, strain vid30, active compounds read low 0.971 | locus YGL240W, strain doc1, active compounds read low 1.01 | locus YGL253W, strain hxk2, active compounds read low 0.963 | locus YHR013C, strain ard1, active compounds read low 0.958 | locus YHR027C, strain rpn1, active compounds read low 0.997 | locus YHR142W, strain chs7, active compounds read low 1.01 | locus YJL092W, strain hpr5, active compounds read low 0.999 | locus YJL095W, strain BCK1 (second series), active compounds read low 1 | locus YJL115W, strain asf1, active compounds read low 0.98 | locus YJL129C, strain trk1, active compounds read low 0.989 | locus YJL154C, strain vps35, active compounds read low 0.975 | locus YJL164C, strain tpk1, active compounds read low 1.02 | locus YJL166W, strain qcr8, active compounds read low 1 | locus YJL187C, strain SWE1, active compounds read low 0.985 | locus YKL160W, strain elf1, active compounds read low 1.07 | locus YKR026C, strain gcn3, active compounds read low 0.977 | locus YKR091W, strain srl3, active compounds read low 0.985 | locus YLL001W, strain dnm1, active compounds read low 0.997 | locus YLL026W, active compounds read low 0.987 | locus YLL041C, strain sdh2, active compounds read low 0.998 | locus YLR027C, strain aat2, active compounds read low 1.01 | locus YLR221C, strain rsa3, active compounds read low 1.01 | locus YLR258W, strain gsy2, active compounds read low 0.982 | locus YLR262C, strain YPT6 (second series), active compounds read low 1.05 | locus YLR320W, strain mms22, active compounds read low 0.99 | locus YLR342W, strain FKS1, active compounds read low 0.983 | locus YLR357W, strain rsc2, active compounds read low 0.966 | locus YLR370C, strain arc18, active compounds read low 0.986 | locus YLR384C, strain iki3, active compounds read low 0.998 | locus YML120C, strain ndi1, active compounds read low 0.996 | locus YMR058W, strain fet3, active compounds read low 0.965 | locus YMR125W, strain sto1, active compounds read low 0.92 | locus YMR129W, active compounds read low 0.975 | locus YMR205C, strain PFK2, active compounds read low 0.937 | locus YMR231W, strain pep5, active compounds read low 0.987 | locus YNL071W, strain lat1, active compounds read low 0.99 | locus YNL209W, strain ssb2, active compounds read low 0.991 | locus YNL248C, strain rpa49, active compounds read low 1.03 | locus YNL322C, strain KRE1 (second series), active compounds read low 0.989 | locus YNR049C, strain mso1, active compounds read low 0.965 | locus YOR001W, strain rrp6, active compounds read low 1.03 | locus YOR070C, strain gyp1, active compounds read low 1.02 | locus YOR080W, strain dia2, active compounds read low 0.993 | locus YOR083W, strain WHI5, active compounds read low 1.05 | locus YOR106W, strain vam3, active compounds read low 0.986 | locus YOR265W, strain rbl2, active compounds read low 1.01 | locus YOR270C, strain vph1, active compounds read low 0.871 | locus YOR290C, strain snf2, active compounds read low 0.934 | locus YPL051W, strain arl3, active compounds read low 1.02 | locus YPL078C, strain atp4, active compounds read low 0.997 | locus YPL106C, strain sse1, active compounds read low 1.01 | locus YPL240C, strain hsp82, active compounds read low 1
